Records with an inconclusive call do not appear. Calls of active or inactive are those of the source. Unless noted, the call rests on the fitted dose curve; in most records, active means well fitted curve in the direction sought with a large enough effect; inconclusive means small, poorly fitted or top-dose-only effect, or another doubt; inactive means no such curve, though single readings can be large; an effect the other way counts as inactive or inconclusive.

These results are taken from PubChem BioAssay (NCATS).

The nature of assay [1]: Validation screen for small molecules that induce genotoxicity in human embryonic kidney (HEK293T) cells expressing luciferase-tagged ELG1 (AID 493106). Further: 0% is about no effect. An outline of the steps: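 ELG1-luciferase reporter readout (ONE-Glo, 30 min, room temperature) after 16 hr compound treatment at 37 °C of HEK293T cells at 2,000 per well. Rising luminescence flags genotoxic stress.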
Assay [2] addresses Thyrotropin-releasing hormone receptor (Homo sapiens) (UniProt P34981). In words: qHTS for Small Molecule Agonists and Allosteric Enhancers of Human TRH Receptor: Validation Screen for Agonists (AID 493127;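 active means calcium activation more than 3 SD above the typical response in the agonist read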;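 further: intracellular calcium rise by fluo-8 fluorescence before TRH EC20 addition; 0% is about no effect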). The settings on record: TRH receptor agonist cell assay; at 2 µM; stronger effect = higher value. In a few lines: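 Compound-evoked intracellular calcium release in fluo-8-loaded TRHR cells, read kinetically on FDSS (Ex 480/Em 530, 1 s/cycle) after 23 nL pintool transfer. Agonist phase preceded 10 nM TRH EC20 addition.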
On the technique in general: In qHTS, concentration-response curves come from the screen itself.

The nature of assay [3]: Nrf2 qHTS screen for inhibitors: Validation (AID 493153; active means well fitted inhibition curve with a large enough effect in the main read-out, with a control signal flat, not every such curve was filed as active). The settings on record: Potency: luciferase luminescence; viability change: measured here: cytotoxicity max response. In a few lines:
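Concentration-response on A549 ARE_Fluc reporter cells exposed 18-24 h at 37 C, 5% CO2. Cytotoxicity read first by CellTiter-Fluor fluorescence (Ex 405/Em 525), then Nrf2 inhibition by BugLite luminescence after 15 min.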

A short description of assay [4]: qHTS for Inhibitors of Cell Surface uPA Generation: Validation Assay (AID 493164).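 Further: RAW 264.7 macrophage cells exposed to compound for 18 h; 0% is about no effect.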 An outline of the steps:
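ATP-Lite luminescence read-out: ATP remains high when uPA activity-dependent LF translocation into the cytoplasm is blocked. RAW 264.7 cells, 18 h compound exposure at 37 C; 7-point titration, 2.45 nM to 38.3 uM final.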

For assay [5], the target named is Galactokinase (Homo sapiens) (UniProt P51570). The assay can be described thus: qHTS Validation Assay for Inhibitors of Human Galactokinase (GALK) (AID 493189). Further: 0% is about no effect. In a few lines:
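GALK (5 nM) with 35 uM ATP and 100 uM galactose in HEPES pH8.0, MgCl2, NaCl, DTT, BSA; 1 h at room temperature. Residual ATP read by Kinase-Glo Plus luminescence after 10 min.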

Assay [6] can be described thus: Validation screen for small molecules that induce DNA re-replication in SW480 colon adenocarcinoma cells (AID 504364). Further: 0% is about no effect. In a few lines: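 Image-based DNA content read-out: Hoechst stain 40 min, total nuclear fluorescence intensity (ex 405 nm, em 500-530 nm) after 48 h compound exposure of 250 SW480 cells/well at 37 C, 5% CO2, versus DMSO vehicle.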
The target in assay [7] is Peptidyl-prolyl cis-trans isomerase NIMA-interacting 1 (Homo sapiens) (UniProt Q13526). The assay can be described thus: qHTS Validation Assay to Find Inhibitors of Pin1 (AID 504536; active means well fitted inhibition curve with a large enough effect in the polarisation, with a control signal flat, not every such curve was filed as active; the % refers to the polarisation;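 further: 0% = full Pin1 enzyme wells and -100% = no-enzyme wells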). An outline of the steps:
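Fluorescence polarization competition: compounds (titration) displace HiFluor-488-labeled Pin1-1b peptide from Pin1 (0.3 uM final) in pH 7.5 HEPES buffer with DTT, 10 min at room temperature; %Activity normalized to no-enzyme wells, curves fitted.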

In assay [8] the target is phosphoglycerate mutase (Leishmania major) (UniProt Q4Q090). In words: qHTS Validation Assay to Find Inhibitors of Phosphoglycerate Mutase (AID 504548). Further: series mostly up to about 58 µM; on the % scale 0 is the no-effect control and ±100 the full control effect. An outline of the steps: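 Lm PGAM at 1.25 nM final with substrate in 100 mM TEA pH 7.6, 5 mM MgCl2, 0.01% Tween-20; 45 min at room temperature. Kinase-GloPlus added, 10 min, end-point luminescence read.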
phosphoglycerate mutase (Leishmania major), sequence (Q4Q090 1-553): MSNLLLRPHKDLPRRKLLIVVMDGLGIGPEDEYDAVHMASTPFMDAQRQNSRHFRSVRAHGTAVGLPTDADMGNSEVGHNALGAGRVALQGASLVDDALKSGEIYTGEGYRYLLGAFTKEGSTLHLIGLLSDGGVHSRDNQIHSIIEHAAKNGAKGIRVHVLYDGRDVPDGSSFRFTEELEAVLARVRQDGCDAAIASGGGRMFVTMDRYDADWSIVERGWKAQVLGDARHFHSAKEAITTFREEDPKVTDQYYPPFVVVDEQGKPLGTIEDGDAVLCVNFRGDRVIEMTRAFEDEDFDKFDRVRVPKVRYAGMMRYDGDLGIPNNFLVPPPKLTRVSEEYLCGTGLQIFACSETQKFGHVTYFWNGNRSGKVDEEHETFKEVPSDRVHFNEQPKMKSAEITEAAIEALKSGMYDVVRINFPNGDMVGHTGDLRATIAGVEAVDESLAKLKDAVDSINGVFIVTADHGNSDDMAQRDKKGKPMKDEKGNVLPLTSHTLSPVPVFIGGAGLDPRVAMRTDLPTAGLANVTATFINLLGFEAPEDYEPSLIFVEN
Assay [9] has as its target Ubiquitin carboxyl-terminal hydrolase 1 (Homo sapiens) (UniProt O94782). The assay can be described thus: Inhibitors of USP1/UAF1: Pilot qHTS (AID 504865).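 Further: rhodamine fluorescence freed from ubiquitin-rhodamine substrate followed over time; top concentration of the series differs between compounds; on the % scale 0 is the no-effect control and ±100 the full control effect; nearly all actives have a fitted effect of over 35% in size.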 In a few lines:
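USP1/UAF1 complex (1nM) preincubated with compound 15 min at room temperature, then Ub-Rho substrate (150nM final) added. Fluorescence read kinetically at 480/540 nm, 6 reads every 60 seconds. Buffer: 50mM HEPES pH 7.8, 0.5mM EDTA, 0.1 mg/ml BSA, 1mM TCEP, 0.01% Tween-20.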

Assay [10] is described as follows: qHTS for Inhibitors of ATXN expression: Validation of Cytotoxic Assay (AID 588349). Further: potency means the concentration at half of the fitted maximal effect. In a few lines:
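Cytotoxicity counter-screen: ATP-based luminescent viability (CellTiter Glo) after 72 hr exposure of HEK293 cells to a compound titration at 37 degrees C.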

In assay [11] the target is Phosphoglycerate kinase, glycosomal (Trypanosoma brucei brucei) (UniProt P07378). In words: qHTS Validation Assay to Find Inhibitors of Phosphoglycerate Kinase (AID 504547).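 Further: control wells lack PGK and mark full inhibition.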 In a few lines: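 In TEA buffer (100mM, pH 7.6) containing 5mM MgCl2 and 0.01% Tween-20, the GAPDH-coupled PGK reaction proceeded for 60 minutes at room temperature before a single luminescence reading using Kinase-Glo Plus.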
Phosphoglycerate kinase, glycosomal (Trypanosoma brucei brucei), sequence (P07378 whole entry, looked up): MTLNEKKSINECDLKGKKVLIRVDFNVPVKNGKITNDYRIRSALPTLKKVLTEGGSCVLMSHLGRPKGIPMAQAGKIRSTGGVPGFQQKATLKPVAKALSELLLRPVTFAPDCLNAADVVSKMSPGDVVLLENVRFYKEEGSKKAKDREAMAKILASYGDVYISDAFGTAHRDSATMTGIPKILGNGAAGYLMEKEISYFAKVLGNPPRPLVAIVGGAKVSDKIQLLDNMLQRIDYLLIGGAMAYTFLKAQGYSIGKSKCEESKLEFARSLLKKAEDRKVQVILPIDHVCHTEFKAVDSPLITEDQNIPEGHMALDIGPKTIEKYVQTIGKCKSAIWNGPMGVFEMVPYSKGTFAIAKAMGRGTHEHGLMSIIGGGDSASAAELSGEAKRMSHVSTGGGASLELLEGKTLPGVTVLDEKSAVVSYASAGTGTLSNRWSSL

A short description of assay [12]: qHTS for Inhibitors of ATXN expression: Validation (AID 588378). Further: nearly all actives have a fitted effect of over 75% in size. Further: potency means the concentration at half of the fitted maximal effect. In a few lines:
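Luminescence from an ATXN2-FFLuc reporter in HEK293 cells served as read-out after 24 h compound treatment at 37 degrees C; CellTiter-Fluor fluorescence was recorded first to assess viability.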

For assay [13], the target named is DNA dC->dU-editing enzyme APOBEC-3G (Homo sapiens) (UniProt Q9HC16). In words: qHTS for inhibitors of Vif-A3G interactions: Validation (AID 588379). Further: 0% is about no effect. An outline of the steps:
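Yellow fluorescence (Ex 488, Em 500-530) of Vif-coexpressing HeLa A3G-eYFP cells, scanned by Acumen cytometer, reports blocked A3G degradation. Cells plated at 700/well overnight at 37 deg C before compound addition, then a further overnight compound incubation at 37 deg C.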

The target in assay [14] is ATPase family AAA domain-containing protein 5 (Homo sapiens) (UniProt Q96QE3). In words: Validation screen for small molecules that inhibit ELG1-dependent DNA repair in human embryonic kidney (HEK293T) cells expressing luciferase-tagged ELG1 (AID 493107).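 Further: series mostly up to about 46 µM; on the % scale 0 is the no-effect control and ±100 the full control effect; inhibitors lower the ELG1-luciferase luminescence signal; nearly all actives have a fitted effect of over 70% in size.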 In a few lines:
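Luciferase read-out, ONE-Glo, 30 min at room temperature, follows 16 h co-exposure at 37 C of compound and the DNA-damaging agent 5-fluorouridine. Cells: HEK293T with ELG1-luciferase fusion, 2,000 per well, DMSO as vehicle.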

Ubiquitin carboxyl-terminal hydrolase 1 (Homo sapiens), sequence (O94782 whole entry, looked up): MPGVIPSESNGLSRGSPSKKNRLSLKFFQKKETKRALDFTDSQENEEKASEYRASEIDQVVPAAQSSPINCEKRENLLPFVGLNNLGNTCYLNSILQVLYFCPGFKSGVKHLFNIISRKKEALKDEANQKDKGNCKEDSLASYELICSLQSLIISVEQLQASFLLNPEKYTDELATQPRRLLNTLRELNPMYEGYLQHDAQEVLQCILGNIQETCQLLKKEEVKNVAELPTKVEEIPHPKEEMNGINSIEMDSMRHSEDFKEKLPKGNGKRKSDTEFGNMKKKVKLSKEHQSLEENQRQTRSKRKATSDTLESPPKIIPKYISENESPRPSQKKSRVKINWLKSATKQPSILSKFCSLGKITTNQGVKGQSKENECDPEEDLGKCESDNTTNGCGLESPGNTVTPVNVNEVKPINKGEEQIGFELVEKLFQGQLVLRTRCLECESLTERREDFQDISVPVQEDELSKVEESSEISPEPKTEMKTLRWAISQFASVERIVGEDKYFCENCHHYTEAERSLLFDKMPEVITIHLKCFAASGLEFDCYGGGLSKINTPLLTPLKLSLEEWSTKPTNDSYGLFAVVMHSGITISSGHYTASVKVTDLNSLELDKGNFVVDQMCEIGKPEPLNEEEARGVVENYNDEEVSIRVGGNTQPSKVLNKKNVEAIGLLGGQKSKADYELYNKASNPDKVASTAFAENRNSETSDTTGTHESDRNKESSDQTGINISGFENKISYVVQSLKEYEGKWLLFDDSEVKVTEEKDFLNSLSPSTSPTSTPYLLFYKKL
Galactokinase (Homo sapiens), sequence (P51570 whole entry, looked up): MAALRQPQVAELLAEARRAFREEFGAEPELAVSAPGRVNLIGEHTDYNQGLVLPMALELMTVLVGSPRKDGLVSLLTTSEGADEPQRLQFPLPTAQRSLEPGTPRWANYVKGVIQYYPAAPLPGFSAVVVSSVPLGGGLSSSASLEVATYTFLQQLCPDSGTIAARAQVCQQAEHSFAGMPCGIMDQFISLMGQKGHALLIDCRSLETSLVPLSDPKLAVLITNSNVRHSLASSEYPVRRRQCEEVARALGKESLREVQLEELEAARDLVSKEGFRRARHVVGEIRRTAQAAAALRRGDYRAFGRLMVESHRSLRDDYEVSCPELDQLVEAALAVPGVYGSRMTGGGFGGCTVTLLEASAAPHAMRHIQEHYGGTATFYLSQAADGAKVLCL
Peptidyl-prolyl cis-trans isomerase NIMA-interacting 1 (Homo sapiens), sequence (Q13526 whole entry, looked up): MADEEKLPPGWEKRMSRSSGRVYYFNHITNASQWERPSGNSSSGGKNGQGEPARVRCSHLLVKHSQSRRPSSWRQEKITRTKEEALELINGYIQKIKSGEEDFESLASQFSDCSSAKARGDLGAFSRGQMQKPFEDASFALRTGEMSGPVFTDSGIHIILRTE
DNA dC->dU-editing enzyme APOBEC-3G (Homo sapiens), sequence (Q9HC16 whole entry, looked up): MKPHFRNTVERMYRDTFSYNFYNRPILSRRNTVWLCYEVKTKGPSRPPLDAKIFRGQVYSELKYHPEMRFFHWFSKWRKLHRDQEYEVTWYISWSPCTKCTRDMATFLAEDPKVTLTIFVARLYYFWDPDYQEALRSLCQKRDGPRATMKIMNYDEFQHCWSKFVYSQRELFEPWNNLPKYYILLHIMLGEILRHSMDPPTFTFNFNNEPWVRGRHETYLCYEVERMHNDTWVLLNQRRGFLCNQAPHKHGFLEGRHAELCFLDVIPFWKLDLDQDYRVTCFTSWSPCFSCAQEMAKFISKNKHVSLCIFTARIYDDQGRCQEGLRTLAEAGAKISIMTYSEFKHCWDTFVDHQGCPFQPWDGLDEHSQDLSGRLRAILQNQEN
ATPase family AAA domain-containing protein 5 (Homo sapiens), sequence (Q96QE3 whole entry, looked up, the tested form may be a part): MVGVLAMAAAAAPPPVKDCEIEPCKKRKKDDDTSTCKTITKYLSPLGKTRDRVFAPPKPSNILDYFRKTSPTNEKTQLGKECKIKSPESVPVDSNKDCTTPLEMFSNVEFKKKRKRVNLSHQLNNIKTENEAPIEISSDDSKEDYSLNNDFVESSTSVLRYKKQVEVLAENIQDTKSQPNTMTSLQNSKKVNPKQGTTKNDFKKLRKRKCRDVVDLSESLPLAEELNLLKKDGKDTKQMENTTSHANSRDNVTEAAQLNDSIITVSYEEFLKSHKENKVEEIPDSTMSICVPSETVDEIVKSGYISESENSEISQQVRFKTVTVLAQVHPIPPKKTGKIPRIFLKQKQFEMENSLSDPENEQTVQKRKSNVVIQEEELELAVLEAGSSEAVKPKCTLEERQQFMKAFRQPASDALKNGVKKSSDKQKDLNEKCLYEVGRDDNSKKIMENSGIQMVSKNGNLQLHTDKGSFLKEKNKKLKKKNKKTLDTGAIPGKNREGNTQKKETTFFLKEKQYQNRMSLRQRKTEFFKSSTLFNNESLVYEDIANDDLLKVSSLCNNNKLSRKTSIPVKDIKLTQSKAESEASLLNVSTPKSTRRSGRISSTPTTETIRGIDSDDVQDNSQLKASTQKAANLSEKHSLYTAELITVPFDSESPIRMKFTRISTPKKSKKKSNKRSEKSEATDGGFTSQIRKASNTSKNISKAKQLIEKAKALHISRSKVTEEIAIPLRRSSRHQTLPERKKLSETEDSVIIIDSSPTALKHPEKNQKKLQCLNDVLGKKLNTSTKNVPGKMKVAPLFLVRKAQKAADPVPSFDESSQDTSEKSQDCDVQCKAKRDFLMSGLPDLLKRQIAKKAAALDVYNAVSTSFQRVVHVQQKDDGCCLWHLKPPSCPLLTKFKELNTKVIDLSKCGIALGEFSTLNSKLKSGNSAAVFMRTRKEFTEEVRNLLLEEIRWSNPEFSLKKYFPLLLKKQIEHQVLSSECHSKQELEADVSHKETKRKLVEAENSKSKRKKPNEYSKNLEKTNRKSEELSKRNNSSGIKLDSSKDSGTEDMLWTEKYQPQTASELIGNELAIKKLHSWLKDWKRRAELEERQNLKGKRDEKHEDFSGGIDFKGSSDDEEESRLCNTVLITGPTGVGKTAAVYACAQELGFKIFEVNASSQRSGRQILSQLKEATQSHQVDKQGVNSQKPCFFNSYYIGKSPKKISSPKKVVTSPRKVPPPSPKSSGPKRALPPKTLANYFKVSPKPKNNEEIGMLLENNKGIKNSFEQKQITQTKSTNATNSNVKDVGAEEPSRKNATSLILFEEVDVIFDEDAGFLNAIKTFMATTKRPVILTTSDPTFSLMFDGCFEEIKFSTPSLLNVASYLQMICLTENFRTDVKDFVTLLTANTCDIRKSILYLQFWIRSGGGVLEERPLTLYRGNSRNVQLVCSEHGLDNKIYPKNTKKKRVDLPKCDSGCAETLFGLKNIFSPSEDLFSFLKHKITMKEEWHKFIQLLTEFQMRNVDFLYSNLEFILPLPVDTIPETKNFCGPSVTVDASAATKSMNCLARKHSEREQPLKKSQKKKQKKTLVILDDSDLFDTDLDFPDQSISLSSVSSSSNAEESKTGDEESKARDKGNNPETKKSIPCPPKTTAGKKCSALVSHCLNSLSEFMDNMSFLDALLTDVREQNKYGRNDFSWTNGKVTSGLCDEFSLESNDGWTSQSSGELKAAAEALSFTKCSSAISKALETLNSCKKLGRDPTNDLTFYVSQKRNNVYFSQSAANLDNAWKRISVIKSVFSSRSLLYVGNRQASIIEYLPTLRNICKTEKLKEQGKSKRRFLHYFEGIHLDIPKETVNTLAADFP
Thyrotropin-releasing hormone receptor (Homo sapiens), sequence (P34981 whole entry, looked up): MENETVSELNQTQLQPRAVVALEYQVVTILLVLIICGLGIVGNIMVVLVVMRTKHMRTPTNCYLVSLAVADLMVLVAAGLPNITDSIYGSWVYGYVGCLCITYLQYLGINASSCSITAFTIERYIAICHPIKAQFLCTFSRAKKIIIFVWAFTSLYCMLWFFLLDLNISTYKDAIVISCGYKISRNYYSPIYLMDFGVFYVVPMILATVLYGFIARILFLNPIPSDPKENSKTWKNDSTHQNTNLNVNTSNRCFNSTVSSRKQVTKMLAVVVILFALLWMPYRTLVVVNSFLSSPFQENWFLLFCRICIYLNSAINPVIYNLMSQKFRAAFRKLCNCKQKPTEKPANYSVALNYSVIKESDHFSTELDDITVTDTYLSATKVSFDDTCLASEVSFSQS

With `Cc1nc2c([nH]1)c(=O)n(C)c(=O)n2Cc1ccco1`, the Potency result in assay [1], in [3], in assay [9] and in assay [10] was “inactive” throughout. Further, in [2], the activation is 0.812% (inactive). In [3], the viability change is -1.43%. Besides, the outcome in assay [4], in [5], in assay [6], in [7] and in [8] was inactive.
Regarding `CN1CCN(CC(=O)N2c3ccccc3C(=O)Nc3cccnc32)CC1`, the Potency result in assay [1], in assay [3], in [9], in [10] and in assay [12] was “inactive” each time. The viability change in assay [3] came out at 11.6%. Moreover, the outcome in [4], in assay [5], in assay [6], in [7], in [11] and in [8] was inactive. In addition, in assay [13], the result was inactive.
`C[n+]1cc2c3c(ccc2c2ccc4cc5c(cc4c21)OCO5)OCO3`: in assay [2], the activation was 2.44% (inactive). Also, the result in [4], in [5], in [6], in assay [7], in [11] and in [8] was inactive. The Potency result in assay [9] was “inactive”. The Potency in assay [10] is 3.55 µM (active); in assay [12], 6.31 µM (active).
`CN(C)[C@@H]1C(=O)C(C(N)=O)=C(O)[C@@]2(O)C(=O)C3=C(O)c4c(O)ccc(Cl)c4[C@@H](O)[C@H]3C[C@@H]12`: the Potency entry in assay [1], in assay [14], in assay [3], in [9], in assay [10] and in assay [12] was “inactive” in each case. Besides, the viability change in assay [3] was 4.27%. Further, the call in assay [4] and in [8] was inactive.
On to `NS(=O)(=O)c1cc2c(cc1Cl)NC(C1CC3C=CC1C3)NS2(=O)=O` (stereo unspecified), for which the Potency entry in [1], in assay [14], in assay [3], in assay [9] and in assay [10] was “inactive” throughout. In addition, the viability change in assay [3] was 12.8%. For the same compound, the result in assay [4], in assay [5], in [6], in assay [11] and in assay [8] was inactive.
As for `CCCN(CCC)CCc1cccc2c1CC(=O)N2`, the Potency result in assay [1], in assay [14], in assay [3], in assay [9], in [10] and in [12] was “inactive” each time. In assay [3], the viability change was found to be 1.11%. Further, the outcome in assay [5], in assay [6], in assay [7], in assay [11] and in assay [8] was inactive.
For the compound `c1ccc2c(c1)CCCC2C1=NCCN1` (stereo unspecified), the Potency entry in assay [1], in assay [14], in [3], in assay [9] and in [10] was “inactive” throughout. Besides, in assay [3], the viability change is -0.882%. The result in assay [4], in [5], in assay [6], in assay [7] and in [8] was inactive.
On to `CCCCNc1c(C(=O)OCC)c(C)nc2c1cnn2CC`, for which the Potency entry in assay [1], in [3], in [9], in assay [10] and in assay [12] was “inactive” in each case. For the same compound, the viability change in [3] stood at 2.43%. The compound was classed as inactive in assay [5], in assay [6], in assay [7], in assay [11], in assay [8] and in assay [13].
Turning to `NC(N)=NC(=O)Cc1c(Cl)cccc1Cl`, the Potency entry in assay [1], in assay [14], in [9], in assay [10] and in assay [12] was “inactive” each time. Moreover, the result in assay [5], in assay [6], in assay [7], in assay [11], in assay [8] and in [13] was inactive.
Consider `CN1C(=O)CC[C@H]1c1cccnc1`, for which the Potency entry in assay [1], in assay [3], in [9], in [10] and in assay [12] was “inactive” in each case. In assay [3], the viability change worked out at 0.268%. Besides, the compound was classed as inactive in [7], in assay [11] and in assay [8].
For the compound `COc1ccc(CN(CCN(C)C)c2ccccn2)cc1`, the Potency entry in [1], in assay [3], in assay [9] and in [10] was “inactive” throughout. Besides, the viability change in assay [3] came to 0.301%. Further, the result in [4], in assay [5], in assay [6], in assay [7], in [11] and in [8] was inactive. For the same compound, in [13], the result was inactive.
